# Assay results taken from publication PMC5540273 (PLoS ONE, 2017).
# Values joined by “and” are separate entries in the source; they are usually repeats but may differ in a detail not shown here. Equal entries are not always repeated. Where two headings read alike, the source gives them in different places.
# What was measured:
# EPHB2 = conditions: concentration: 1 μM, replicates: in singlicate; n = 1
# EPHB3 = conditions: concentration: 1 μM, replicates: in singlicate, n = 1
# EPHB4 = conditions: concentration: 1 μM, replicates: in singlicate, n = 1
# EPHB6 = conditions: concentration: 1 μM, replicates: in singlicate, n = 1
# ERBB2 = conditions: concentration: 1 μM, replicates: in singlicate, n = 1
# ERBB3 = conditions: concentration: 1 μM, replicates: in singlicate, n = 1
# ERBB4 = conditions: concentration: 1 μM, replicates: in singlicate, n = 1
# ERK1 = test system: T1, ERK1; conditions: concentration: 1 μM, replicates: in singlicate; n = 1
# T1 construct: gene MAPK3
# ERK2 = test system: T2, ERK2; conditions: concentration: 1 μM, replicates: in singlicate; n = 1
# T2 construct: gene MAPK1
# ERK3 = test system: T3, ERK3; conditions: concentration: 1 μM, replicates: in singlicate, n = 1
# T3 construct: gene MAPK6
# 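Further: KINOMEscan kinase panel screen.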
SMILES,%Inh (EPHB2),%Inh (EPHB3),%Inh (EPHB4),%Inh (EPHB6),%Inh (ERBB2),%Inh (ERBB3),%Inh (ERBB4),%Inh (ERK1),%Inh (ERK2),%Inh (ERK3),%Inh (EPHB3; 1 µM),%Inh (EPHB4; 1 µM),%Inh (EPHB6; 1 µM),%Inh (ERBB2; 1 µM),%Inh (ERBB3; 1 µM),%Inh (ERBB4; 1 µM),%Inh (ERK3; 1 µM)
FC(F)(F)c1ccc(-c2nn3ncccc3c2-c2ccnc(Nc3cccc(C(F)(F)F)c3)n2)cc1 [GW828205],1%,68%,55%,0%,13%,27%,35%,0%,3%,0%,,,,,,,
COc1cc2c(Nc3cccc(NC(=O)c4ccccc4)c3)ncnc2cc1OCCCN1CCOCC1 [GSK223810],0%,5%,0%,60%,18%,0%,55%,0%,0%,0%,,,,,,,
CCc1nc(-c2cccc(N(C)S(=O)(=O)c3ccccc3)c2)c(-c2ccnc(Nc3ccc(N4CCN(C(C)=O)CC4)nc3)n2)s1 [GSK1645895],0%,0%,0%,96.9%,17%,0%,26%,0%,0%,0%,,,,,,,
CC(C)(C)OC(=O)NC1CCCN(c2cc(-c3ccc4c(N)n[nH]c4c3)nc(N)n2)C1 (stereo not shown) [GSK2286096],90.5%,14%,9%,0%,0%,0%,33%,0%,0%,0%,,,,,,,
COC(=O)c1c(-c2ccccc2)c2cc(Cl)ccc2c(=O)n1Cc1ccc(S(C)(=O)=O)cc1,18%,24%,0%,0%,0%,0%,29%,0%,3%,0%,,,,,,,
CS(=O)(=O)CCNCc1ccc(-c2ccc3ncnc(Nc4ccc(OCc5ccccc5)c(Cl)c4)c3c2)o1.Cl [GW574783],0%,18%,8%,28%,100%,69%,90.8%,4%,0%,0%,,,,,,,
Oc1ccc2ncnc(Nc3ccc(OCc4ccccc4)cc3)c2c1 [GI262866],0%,12%,2%,0%,99.2%,15%,77%,0%,0%,3%,,,,,,,
Nc1nccc2scc(-c3ccc4c(c3)CCN4C(=O)Cc3cc(F)ccc3F)c12 [GSK2587663],10%,34%,27%,59%,14%,0%,46%,3%,0%,4%,,,,,,,
Cl.Cn1ccc(-c2cccc(Nc3ccnc4cc(-c5nccs5)ccc34)c2)n1 [GW525701],0%,9%,47%,94.2%,53%,64%,45%,0%,0%,0%,,,,,,,
CNc1nccc(-c2c(-c3ccc(F)cc3)ncn2C2CCN(C)CC2)n1 [SB-222903],0%,2%,0%,0%,0%,0%,2%,1%,0%,0%,,,,,,,
CC(C)N1CCC(n2cnc(-c3ccc(F)cc3)c2-c2ccnc(N)n2)CC1 [SB-223132],32%,0%,22%,0%,16%,44%,0%,0%,11%,0%,,,,,,,
FC(F)(F)c1cc(Nc2nccc(-c3c(-c4ccc(Cl)cc4)nn4ncccc34)n2)ccc1Cl [GW829351],0%,0%,0%,0%,0%,0%,45%,0%,0%,0%,,,,,,,
Clc1cccc(-c2nc(Nc3ccncc3)c3ccccc3n2)c1 [GW873004],2%,0%,45%,0%,38%,46%,0%,1%,12%,0%,,,,,,,
Cn1cc(-c2ccc3c(c2)CCN3C(=O)Cc2cccc(C(F)(F)F)c2)c2c(N)ncnc21 [GSK2606414],0%,0%,0%,18%,0%,0%,0%,0%,0%,2%,,,,,,,
COc1cc2ncnc(Nc3ccc(OCc4ccccc4Br)c(Cl)c3)c2cc1OC.Cl [GI261590],5%,22%,31%,26%,96.5%,29%,100%,0%,16%,0%,,,,,,,
COc1ccc(-c2nc3n(c2-c2ccncc2)CCC3)cc1 [SKF-104493],0%,,,,,,,0%,0%,,10% and 4%,16% and 11%,8% and 0%,0% and 29%,0% and 8%,29% and 18%,0% and 9%
Nc1nc(-c2ccccn2)c(-c2ccnc3ccccc23)s1 [GW548057],14%,14%,0%,27%,53%,31%,11%,0%,0%,10%,,,,,,,

SMILES,%Inh (EPHB2),%Inh (EPHB3),%Inh (EPHB4),%Inh (EPHB6),%Inh (ERBB2),%Inh (ERBB3),%Inh (ERBB4),%Inh (ERK1),%Inh (ERK2),%Inh (ERK3),%Inh (EPHB3; 1 µM),%Inh (EPHB4; 1 µM),%Inh (EPHB6; 1 µM),%Inh (ERBB2; 1 µM),%Inh (ERBB3; 1 µM),%Inh (ERBB4; 1 µM),%Inh (ERK3; 1 µM)
c1ccc(-c2ccc3c(-c4ccnc(Nc5ccc6c(c5)OCCO6)n4)cnn3n2)cc1 [GW818941],3%,13%,10%,0%,21%,15%,0%,11%,6%,0%,,,,,,,
Fc1cccc(COc2ccc(Nc3ncnc4cc[nH]c34)cc2Cl)c1,20%,0%,22%,19%,100%,11%,83%,8%,24%,22%,,,,,,,
Clc1ccc(-c2cc(-c3c[nH]nc3-c3ccccn3)ccn2)cc1 [GW681251],31%,15%,1%,0%,17%,0%,0%,0%,0%,8%,,,,,,,
Fc1ccc(-c2ncn(CCCNCc3ccccc3)c2-c2ccncc2)cc1,14%,19%,17%,36%,10%,23%,0%,5%,14%,0%,,,,,,,
O=C(Nc1n[nH]c2nc(-c3ccco3)c(Br)cc12)c1ccc(CN2CCCC2)cc1.O=C(O)[C@H](O)[C@@H](O)C(=O)O [SB-742352],47%,0%,0%,95.7%,0%,0%,27%,0%,0%,0%,,,,,,,
COc1ccc(Nc2nccc(N3CCC(NC(=O)Nc4ccc5c(c4)OCO5)C3)n2)cc1 (stereo not shown) [GSK1379745],0%,24%,29%,47%,28%,28%,0%,3%,12%,14%,,,,,,,
CSc1ccc(NC2=C(c3ccccc3Cl)C(=O)NC2=O)cc1 [SB-342411],15%,0%,3%,18%,0%,0%,0%,5%,0%,0%,,,,,,,
FC(F)(F)c1ccc(-c2cc(-c3c[nH]nc3-c3ccccn3)ccn2)cc1 [GW599550],0%,0%,8%,37%,38%,16%,0%,15%,0%,0%,,,,,,,
Nc1nc(-c2ccc3c(N)n[nH]c3c2)cc(N2CCC[C@@H](C(=O)Nc3ccccc3)C2)n1.O=C(O)C(F)(F)F.O=C(O)C(F)(F)F [GSK2288359],0%,5%,1%,29%,0%,0%,2%,100%,0%,18%,,,,,,,
O=C(NCCCN1CCCC1=O)c1cnc(NCc2cc(Cl)ccc2Cl)nc1NC1CCNCC1,0%,0%,0%,19%,9%,3%,0%,0%,11%,0%,,,,,,,
Cl.c1ccc(Cn2ncc3cc(Nc4ncnc5ccccc45)ccc32)cc1 [GW273749],0%,0%,10%,31%,100%,68%,96.2%,0%,0%,57%,,,,,,,
CN1c2ccc(-c3ccc(C(=O)NCCO)cc3)cc2-c2[nH]ncc2S1(=O)=O,20%,18%,23%,54%,8%,0%,10%,10%,11%,5%,,,,,,,
CC(C)(C)c1ccc(-n2cnc3c(N)ncnc32)cc1 [SKF-97263],17%,31%,15%,9%,29%,0%,0%,7%,0%,0%,,,,,,,
Nc1n[nH]c2nnc(-c3ccccc3)cc12 [SB-517389],80%,10%,22%,0%,7%,0%,0%,0%,0%,16%,,,,,,,
Fc1cccc(COc2ccc(Nc3ncnc4nn5ccccc5c34)cc2Cl)c1 [GW689066],0%,16%,0%,1%,98.2%,27%,95.2%,0%,0%,0%,,,,,,,
CCn1c(-c2ccncc2)nc2cnccc21 [SB-735216],16%,11%,7%,8%,0%,33%,0%,0%,0%,0%,,,,,,,
O=c1cc(N2CCOCC2)nc2n(Cc3cccc(Cl)c3)ccn12 [GSK2296823],0%,15%,9%,56%,0%,0%,100%,0%,0%,0%,,,,,,,
